Data as given in PubChem BioAssay AID485313 (National Center for Advancing Translational Sciences (NCATS), 2010).
Hit rate of the full screen: of about 320,000 compounds, about 7,600 (2.4%) were called active. Inconclusive results (about 3%) are left out. Calls follow the shape of the dose curve; as a rule, active = well fitted activation curve with a large enough effect; inconclusive = small, poorly fitted or top-dose-only effect; inactive = no such curve, though single readings can be large or run the other way. What follows is part of a selection rich in actives, with near analogues and random picks from the rest.

Assay: qHTS Assay for NPC1 Promoter Activators; also: nearly all actives have a fitted effect of over 60% in size; as to activation: % of control where 0% means no effect
Conditions: Huh7 NPC1 promoter luciferase reporter, 24 h; series mostly up to 9.22 µM
Outline: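 Luminescence read-out of NPC1 promoter-driven luciferase in stably transfected Huh7 cells; compounds delivered in DMSO and left 24 h at 37C, 5% CO2, qHTS titration format.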
Potency is read from the fitted curve at half-maximal effect.

Potency, active:
O=C(CSc1nc2ccccc2[nH]1)c1cccs1 1260 nM
COc1ccc(/C=N/Nc2ccccc2C(=O)O)cc1 89.1 nM
Cc1ccc(OCc2cc(C(=O)N(C)CCc3ccccc3)no2)cc1C 2820 nM
CCN(CC)C(=O)c1sc2nc(-c3ccccc3)ccc2c1N 1580 nM
Nc1ncc(-c2cc3ccccc3oc2=O)s1 2510 nM
Nc1[nH][nH]c(=O)c1N=Nc1ccc2c(c1)OCO2 2820 nM
O=C(Nc1ccc2c(c1)OCCO2)C1CCCN(c2ncccn2)C1 (centres undefined) 398 nM
O=C(Nc1ccc(Br)cn1)c1ccc([N+](=O)[O-])cc1Cl 2000 nM
C(=N\Nc1ccc2ccccc2n1)/c1ccc2c(c1)OCO2 316 nM
Cc1cccc(-c2noc(-c3ccc(F)cc3)n2)c1 100 nM
Cc1ccc(SCC(=O)c2cc(C)c(OC(=S)N(C)C)c(C)c2)cc1 2510 nM
CCCCOc1ccc(-c2nnc(-c3ccco3)o2)cc1 1580 nM
COc1ccc(C(=O)/C=C/Nc2ccccn2)cc1 100 nM
COc1ccc(-c2cc3ncccc3cn2)cc1 2240 nM
Cc1ccc(C(=O)Nc2ccc(C)c(S(=O)(=O)N(C)C)c2)s1 2820 nM
CCN1/C(=C/C(=S)Nc2ccccc2)Sc2ccccc21 3980 nM
O=C(Nc1ccc(Cl)cn1)c1ccc2c(c1)OCCO2 501 nM
COc1cccc(/C=C/C(=O)Nc2ccc3c(c2)OCCO3)c1 2510 nM
Cc1ccc(OCc2nc3ccccc3n2C)cc1 3550 nM
CCNc1nc(-c2cc3ccccc3o2)cs1 2820 nM
CCc1ccc2oc(-c3ccc(N)cc3)nc2c1 708 nM
O=C(NCCOc1ccccc1)c1ccccc1 631 nM

Potency, inactive:
CN(Cc1cnccn1)C(=O)c1cc(COc2cccc(C(F)(F)F)c2)on1
COc1ccc(Cn2c(O)c(/C=C3/C=CC=N3)c(=O)[nH]c2=O)cc1
C=CCC(NC(=O)Cc1ccccc1)C(=O)NCCC (centres undefined)
C/C(CC(=O)Nc1cccc(F)c1)=N\NC(=O)C(=O)NC1CCCCC1
C=CCN(CC=C)C(=O)CN1C(=O)c2ccccc2C1=O
CCc1ccc(NC(=O)Cn2ncn3c(cc4ccccc43)c2=O)cc1
CCN(CC)S(=O)(=O)c1ccc(C)c(NC(=O)COc2ccc(Br)cc2Cl)c1
O=S(=O)(c1ccccc1)N(Cc1cccc(F)c1)c1ccccc1
COc1ccccc1OCCNC(=O)CCNC(=O)c1ccccc1Cl
CC(C)c1ccc(NC(=O)COC(=O)c2ccc(CN3CCCC3=O)cc2)cc1
CCOC(=O)c1ccc(NC2Nc3cc(C)nn3S2)cc1 (centres undefined)
CC1CCc2sc(C(=O)NCC(c3ccco3)N3CCCCC3)cc2C1 (centres undefined)
COc1ccccc1N1CCN(/N=C\C(Br)=C\c2ccccc2)CC1
CCS(=O)(=O)Nc1ccc(C(=O)NCCSc2ccccc2)cc1
CCn1ccnc1CN(C)C(=O)c1ccc2nc(Cc3ccc(OC)cc3)oc2c1
Cc1noc(NS(=O)(=O)c2ccc(N/C=C/C(=O)c3ccccc3)cc2)c1C
O=C(c1cn(-c2ccccc2)nc1-c1cccnc1)N1CCN(S(=O)(=O)c2ccccc2F)CC1
Cn1c(SCC(=O)Nc2ccc(N3CCOCC3)cc2)nnc1C(F)(F)F
Cc1nc2ccc(NC(=O)C3CCCCC3)cc2s1
CCOc1ccc(N2C(=O)CSC2=NC#N)cc1
COc1cc(Cl)ccc1OCc1cc(C(=O)N2CC[C@@H]3CCCC[C@H]3C2)no1
COc1cc(OC)cc(-c2c(-c3cccs3)c3cc(-c4ccc(OC)nc4)ccc3n2C)c1
Cc1nc2sc(C(=O)c3ccccc3)c(N)c2c2c1CCCC2
CC(C)CN(C(=O)CSc1nncn1C)C1CCS(=O)(=O)C1 (centres undefined)
CCN(CC(=O)Nc1ccccc1C(F)(F)F)C(=O)C1CCN(C(=O)Nc2ccccc2)CC1
CCN(CC)c1ccc(/C=N/NC(=O)CNC(=O)c2cccs2)cc1
COc1cccc(NC(=O)CN(C)C(=O)c2cc(C3CC3)nn2-c2ccccc2)c1
Cc1cc(C)nc(N/N=C/c2c(C)oc3ccccc23)n1
CC1(C)CC(=O)C=C(c2ccc3ncccc3c2)C1
COc1cccc(-c2cc(C(=O)N3CCN(c4ccccc4OC)CC3)no2)c1
Cc1c(/C=N\NC(=O)c2cc3ccccc3o2)c2ccccc2n1C
Cc1ccc(-n2nc3ccc(NC(=O)/C=C/c4ccco4)cc3n2)cc1C
CN(c1ccccc1)S(=O)(=O)c1cccc(NC(=O)Cc2ccc(Cl)cc2)c1
COc1cccc(/C=C2\C=C(c3ccc(C)cc3)OC2=O)c1OC(C)=O
Cc1nc2cc(NC(=O)NCc3ccccc3)ccc2o1
Cc1cc(C)cc(OCC(=O)OCC(=O)NC2CCCC2)c1
CC(=O)c1sc(N)nc1C
Cc1nc2ccccc2cc1C(=O)N/N=C/c1ccc([N+](=O)[O-])cc1
COc1ccc2[nH]c(C(=O)Nc3ccccc3Cl)cc2c1
CC[C@H](C)C(=O)N[C@H]1CCCN1C(=O)/C=C/c1ccccc1
Cc1csc(NC(=O)C2CCN(S(=O)(=O)c3ccccc3)CC2)n1
O=C(NCC#CCSc1nnc(-c2cccc3ccccc23)o1)c1cccs1
CN(CCC1CCOCC1)Cc1cn[nH]c1-c1ccc(-c2ccccc2)cc1
COn1c(-c2ccc(Cl)cc2Cl)nc2ncccc21
CC1CCN(C(=O)CCNC(=O)c2ccccc2)CC1
CCn1nc(C(=O)OCC(=O)N2c3ccccc3CC2C)c2ccccc2c1=O (centres undefined)
Cc1c(C(=O)NNC(=O)c2ccncc2)oc2ccccc12
CC(=O)Nc1ccc(C(=O)Nc2nc(-c3cc(C)n(Cc4ccccc4)c3C)cs2)cc1
CCC[C@H]1CCCC/C=C\CCCC(=O)OCCN1C(=O)OC(C)(C)C
Cc1cc(NC(=O)c2ccc(F)cc2)ccc1NC(=O)c1ccco1
CC1CN(C(=S)SCC(=O)c2ccccc2)CC(C)O1 (centres undefined)
CC(OC(=O)CN1C(=O)c2ccccc2C1=O)C(=O)c1ccccc1 (centres undefined)
N#Cc1c(NC(=O)C2CC(Cl)=CCC2C(=O)O)sc2c1CCCCC2 (centres undefined)
COc1ccc(Cl)cc1NC(=O)CN(C)C(=O)c1cc(-c2cccs2)nn1-c1ccccc1
Cc1nc2cc(NC(=O)NC3CC3)ccc2n1C
Cc1cc(O)cc(O)c1C(=O)Cc1cnn(-c2ccccc2)c1
CC1CC2C3CCC4=CC(=O)C=C[C@]4(C)[C@@]3(F)[C@@H](O)C[C@]2(C)[C@@]1(O)C(=O)CO (some centres undefined)
CCn1c(=O)c(=O)n(CC)c2cc(N3CCCCC3)c(NC(=O)c3ccc(Cl)cc3)cc21
CC(C(=O)NC1CCCC1)N1CCN(S(=O)(=O)c2ccccc2Cl)CC1 (centres undefined)
CC(Sc1nnc(C2CC2)n1C1CC1)C(=O)Nc1ccc(C(N)=O)cc1 (centres undefined)
CCOc1ccc(S(=O)(=O)N(CC(=O)NCC(F)(F)F)Cc2ccco2)cc1
Cc1nc(SCC(=O)NC2CCCCC2C)c(C#N)c(C)c1C (centres undefined)
Cc1cccc(-c2nc(Nc3ccc(O)cc3)c3ccccc3n2)c1
CCN1/C(=C/c2ccc3ccc(C)cc3[n+]2CC)Sc2ccccc21
NS(=O)(=O)c1ccc(CNC(=O)c2cccc(S(=O)(=O)N3CCc4ccccc43)c2)cc1
O=S(=O)(Nc1cc(Cl)ccc1N1CCOCC1)c1ccccc1Cl
Cc1nc(/N=C(\N)NC(=O)NC2CCCCC2)nc2ccccc12
Cc1ccc(C(=O)Cn2cc([N+](=O)[O-])nc2C)cc1
O=C(Nc1ccc(C(=O)N2CCCCC2)cc1)c1cccc([N+](=O)[O-])c1
COCCN1CCN(C(=O)c2cc(COc3ccc(F)cc3Cl)on2)CC1
CCOc1ccc(S(=O)(=O)N2CCCCC2)cc1NC(=O)CN1CCCC1c1cccs1 (centres undefined)
CSCC[C@H](NC(=O)NC1CCCC1)C(=O)O
O=C(NCc1ccccc1CN1CCCC1)c1cccc(S(=O)(=O)Nc2ccc(F)cc2)c1
Cc1c(NC(=O)CSc2nnc(-c3cccnc3)n2N)c(=O)n(-c2ccccc2)n1C
Nc1c(N(Cc2ccco2)C(=O)c2cccc(F)c2)c(=O)[nH]c(=O)n1Cc1ccccc1
O=C(COC(=O)c1cc(S(=O)(=O)N2CCOCC2)ccc1Cl)NCCc1ccccc1
Cc1ccc(/C(N)=N/OC(=O)COc2ccc(Cl)c(C)c2)cc1
CN(Cc1ccccn1)Cc1nc(-c2ccc(Cl)cc2)no1
O=C(Nc1cccc(S(=O)(=O)N2CCCCC2)c1)c1ccc2c(c1)OCO2
Cc1nn(Cc2ccccc2)c(C)c1C(=O)NCCCN1CCCC1=O
O=C(CSc1ncnc2sccc12)N1CCN(C(=O)c2cccs2)CC1
O=C(Cn1c(-c2ccc(Cl)cc2)noc1=O)N1CCN(c2ccccc2F)CC1
CNS(=O)(=O)c1cccc(C(=O)OCCCC(=O)c2ccccc2)c1
CCOC(=O)N1CCN(S(=O)(=O)c2ccc3c(c2)C(C)C(=O)N3)CC1 (centres undefined)
CN(C)CCCN(C(=O)c1ccc(S(=O)(=O)N2CCCCCC2)cc1)c1nc2ccc(Br)cc2s1
O=C(NNc1ncnc2c1cnn2-c1ccccc1)c1ccco1

activation, inactive:
O=C(COC(=O)c1ccc2ncsc2c1)Nc1ccc(Cl)cc1 1.42% [at 1.84 µM]
